Screening data from PubChem BioAssay.
IL1B secr inh: blocks inflammasome-driven IL-1 beta release; THP-1 LPS/ATP IL-1B secretion, AlphaLISA, 16 h; stronger effect = lower value; activity change, % at 57.5 µM; hit rate 4.7% among 360,000; in the data active = activity change below about -50%; inconclusive = mostly about -30% to -49%; also: % is scaled to controls: 0 for no effect and ±100 for the full control effect
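THP-1 cells pretreated 1 hr with compounds (up to 57.5 uM final), then stimulated with LPS (250 ng/mL final) plus ATP (1.25 mM final); secreted IL-1B measured by AlphaLISA after 16 hr, decreased signal indicating inhibition.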
TDP1 cell CPT: growth inhibition of DT40 Tdp1-/-;hTDP1 cells with camptothecin (screen for TDP1 inhibitors); chicken DT40 Tdp1-/-;hTDP1 cells + 20 nM CPT, ATP luminescence, 48 h; Potency, µM (top dose mostly 46.2 µM), for inactives: at the top dose activity change, negative = growth inhibition, hits mostly inhibitors; hit rate 12% among 420,000; AID 686979; also: potency is read from the fitted curve at half-maximal effect; % is scaled to controls: 0 for no effect and ±100 for the full control effect; nearly all actives have a fitted effect of over 55% in size
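Chicken DT40 Tdp1-/- cells complemented with human TDP1, 400 cells/well, exposed to compounds plus 20 nM camptothecin for at least 48 h at 37 C; viability read as ATP content by CellTiter-Glo luminescence.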
DT40 TDP1 no CPT: qHTS for Inhibitors of human tyrosyl-DNA phosphodiesterase 1 (TDP1): qHTS in cells in absence of CPT | AID 686978, 2013 | Potency, µM (series often up to 46.2 µM), without a hit: at the highest dose activity change, negative = growth inhibition, hits mostly inhibitors | DT40 Tdp1-/- hTDP1 cells, no CPT, ATP luminescence, 48 h | hit rate 15% among 420,000; also: potency is read from the fitted curve at half-maximal effect; % is scaled to controls: 0 for no effect and ±100 for the full control effect; nearly all actives have a fitted effect of over 55% in size
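Luminescent ATP content (CellTiter-Glo) served as the growth readout. Knockout chicken DT40 cells expressing human TDP1 were exposed to compounds without camptothecin for a minimum 48 hr at 37 °C.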
D3 ag: activates the human D3 dopamine receptor; D3R DiscoveRx beta-arrestin cells, luminescence, 90 min; hit rate 0.58% among 410,000; max activation, %; P35462; in the data active = max activation above about 30%; also: 0% is about no effect
Target sequence (P35462 whole entry, looked up): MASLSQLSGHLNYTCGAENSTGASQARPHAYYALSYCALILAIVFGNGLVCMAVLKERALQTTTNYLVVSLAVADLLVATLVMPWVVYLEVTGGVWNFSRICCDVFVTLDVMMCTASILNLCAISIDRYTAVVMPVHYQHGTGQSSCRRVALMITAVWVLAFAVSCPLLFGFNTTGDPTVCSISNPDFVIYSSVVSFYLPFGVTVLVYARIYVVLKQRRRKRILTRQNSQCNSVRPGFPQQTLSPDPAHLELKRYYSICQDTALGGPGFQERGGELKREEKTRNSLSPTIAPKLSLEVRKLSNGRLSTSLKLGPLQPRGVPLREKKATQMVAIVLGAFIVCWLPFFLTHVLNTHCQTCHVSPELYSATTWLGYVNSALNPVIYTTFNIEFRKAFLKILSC
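Agonist mode: compounds and dopamine controls were applied to plated cells for 90 min at 37 degrees C after an overnight attachment at 1500 cells/well. Luminescent read-out followed 30 - 60 minutes at room temperature with DiscoveRx detection reagent.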
D3 antag: antagonists of human D3 dopamine receptor. hit rate 2.5% among 360,000. P35462. max response, negative = inhibition, %. AID 652054. D3R cells, DiscoveRx beta-arrestin luminescence, antagonist mode; stronger effect = lower value; in the data active = max response below about -50%; inconclusive = no clear call, values can overlap the other calls; also: % is scaled to controls: 0 for no effect and ±100 for the full control effect
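Cells expressing the human receptor were seeded at 1500 cells/well, incubated overnight at 37 degrees C in 5% CO2, then exposed to library compounds with dopamine controls for 90 minutes at 37 degrees C before luminescent detection.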
ClpP mod: qHTS Assay for Activators of ClpP | ATP-dependent Clp protease proteolytic subunit (Bacillus subtilis (strain 168)), P80244 | purified B. subtilis ClpP, FRET peptide cleavage, 20 min | Potency, µM (top dose mostly 57.5 µM), for the others: top-dose activity change, negative = active | hit rate 1.9% among 340,000 | AID 651965, 2013; active = well fitted falling curve with a large enough effect; inconclusive = small, poorly fitted or top-dose-only effect; inactive = no such curve, though single readings can be large or run the other way; also: potency is read from the fitted curve at half-maximal effect; the source files actives as falling curves though it sought activators and does not explain the sign; nearly all actives have a fitted effect of over 65% in size
Target sequence (P80244 whole entry, looked up): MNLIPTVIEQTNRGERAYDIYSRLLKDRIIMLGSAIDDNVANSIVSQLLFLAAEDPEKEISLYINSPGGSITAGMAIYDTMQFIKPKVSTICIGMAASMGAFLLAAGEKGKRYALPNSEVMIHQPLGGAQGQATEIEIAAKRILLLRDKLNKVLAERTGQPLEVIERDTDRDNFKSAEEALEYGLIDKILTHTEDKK
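Purified B. subtilis ClpP, 10 microg/mL final in Tris/HCl pH8 with KCl, BSA, glycerol and Tween-20, cleaved an Abz/nitrotyrosine-quenched decapeptide. Fluorescence (ex 320, em 430) was read at 0 and 20 min at room temperature. Delta was normalized to 5.8 microM ADEP and DMSO/no-enzyme controls.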
* hit, by the source's call; i = inactive; ? = inconclusive; nt = not tested or not shown; [ ] = remark or other dose. An excerpt weighted towards active compounds, which were near 21% of everything screened. Unless noted, calls follow the shape of the dose curve; as a rule, active = well fitted inhibition curve with a large enough effect; inconclusive = small, poorly fitted or top-dose-only effect; inactive = flat fitted curve, though single readings scatter.

SMILES	IL1B secr inh	TDP1 cell CPT	DT40 TDP1 no CPT	D3 ag	D3 antag	ClpP mod
CSc1nnc(C)c(=O)n1COC(=O)COc1ccccc1C	3	?	?	-3	6	28µM*
CCN(c1ccccc1)S(=O)(=O)c1cc(C(=O)Nc2ccc(Br)cc2)ccc1F	?	21µM*	21µM*	-1	?	?
Cc1csc(NC(=O)C2CC(=O)N(c3ccc4c(c3)OCCO4)C2)n1 (centres undefined)	0	-19%	11%	10	2	1%
CCOC(=O)C1Nc2c(F)cc(C)cc2C2c3ccccc3CC12 (centres undefined)	?	?	?	-16	-54*	?
COc1cccc(NC(=O)c2oc3ccccc3c2NC(C)=O)c1	-16	2%	-18%	-33	-55*	-5%
COc1ccc(C)cc1NCc1nnc2n1CCCCC2	nt	-21%	9%	3	nt	-3%
CCc1ccc(Sc2cc(C(=O)NCCCN3CCCC(C)C3)c3ccccc3n2)cc1 (centres undefined)	nt	?	?	-11	nt	-2%
O=C(C1CCCCC1)N(Cc1nc2sc3c(c2c(=O)[nH]1)CCCC3)Cc1cccs1	14	?	13µM*	17	-14	?
CCOC(=O)c1sc2c(c1C)c(=O)n(CCO)c(=O)n2Cc1ccccc1	-1	15µM*	16µM*	-2	-4	-5%
O=C(NC1CCCCC1)C(c1ccc(F)cc1)N(Cc1cccs1)C(=O)CN1C(=O)c2ccccc2S1(=O)=O (centres undefined)	40	16µM*	16µM*	7	-12	-3%
O=C(/C=C/c1ccco1)OCC1CCCN2CCCCC12 (centres undefined)	-5	1%	-1%	0	-8	nt
COC(=O)c1ccccc1N(Cc1ccccc1)S(C)(=O)=O	0	-22%	-5%	-4	-5	25µM*
COC(=O)c1[nH]c2cc(OC)c(OC)cc2c1NC(=O)c1cccc(OC)c1	?	?	21µM*	3	0	-5%
COc1ccc(C(CC(=O)Nc2ccccn2)N2Cc3ccccc3C2=O)cc1OC (centres undefined)	-3	-7%	-30%	-3	-12	0%
COc1ccccc1C1CCN(C(=O)c2ccc(C(C)(C)C)cc2)CC1	-92*	?	16µM*	3	8	-1%
NC(=O)C1CCN(C2=C(NS(=O)(=O)c3ccc(Cl)cc3)C(=O)c3ccccc3C2=O)CC1	-8	16µM*	?	-8	-16	1%
Cc1cccn2c(=O)c(C(=O)NC3CCCCC3)c(O)nc12	-3	18µM*	18µM*	2	2	-13%
CCn1c2ccccc2c2cc(NC(=O)CNCC3CCCO3)ccc21 (centres undefined)	-52*	?	?	-8	-12	nt
O=C(c1cccc(F)c1)N1CCCC(C(=O)N2CCCCCC2)C1 (centres undefined)	-4	0%	-4%	-1	-7	1%
Cc1ccc2c(COC(=O)C3CC(=O)N(c4ccc5c(c4)OCCO5)C3)cc(=O)oc2c1 (centres undefined)	16	2%	-6%	2	3	-1%
CC1C(=O)N(Cc2cn(CCC3OCCCO3)nn2)CCS(=O)(=O)N1Cc1ccc(-c2ccccc2)cc1 (centres undefined)	-11	?	16µM*	-6	-9	1%
Cc1csc(SCC(=O)N2CCOc3ccc(C(O)C4CCCCC4)cc3C2)n1 (centres undefined)	nt	?	21µM*	nt	nt	nt
CC12c3ccccc3C(c3ccccc31)C1C(=O)N(Cc3cccnc3)C(=O)[C@H]12 (some centres undefined)	-10	18µM*	?	1	11	-4%
COc1ccc2c(Cl)c(C(=O)N/N=C/c3cccnc3)sc2c1	10	-2%	-5%	-9	5	nt
O=C(Nc1nc(-c2ccc(Cl)cc2Cl)cs1)C1CCCO1 (centres undefined)	?	?	?	-5	-2	-2%
SMILES	IL1B secr inh	TDP1 cell CPT	DT40 TDP1 no CPT	D3 ag	D3 antag	ClpP mod
Cc1nn(C)cc1CNC(=O)C1CCC(=O)N(Cc2cccc(C(F)(F)F)c2)C1 (centres undefined)	14	-4%	-14%	-1	6	25µM*
C=CCNC(=O)Nc1ccc2nc(C)sc2c1	-27	16µM*	?	-13	-8	nt
Cc1ccc(CN2CCCN(CC(=O)Nc3ccc(C)cc3C)S2(=O)=O)cc1	nt	?	15µM*	5	nt	0%
COc1c2c(cc3c1C(c1c(O)c4ccccc4oc1=O)N(C)CC3)OCO2 (centres undefined)	nt	-11%[9.04 µM]	4%[9.04 µM]	nt	nt	nt
Cc1n[nH]c(=S)c2nn(-c3ccccc3F)c(C)c12	-12	-17%	-27%	-20	-18	-1%
Cn1c(=O)c2c(ncn2Cc2nnc(N)s2)n(C)c1=O	-15	1%	1%	6	1	nt
CCCc1ccc(-c2cc(C(=O)N3CCN(c4ccccn4)CC3)c3ccccc3n2)cc1	-1	?	18µM*	44*	39	-23%
CCOC(=O)c1nn(-c2ccc(C)c(C)c2)c(=O)c2c(N)scc12	2	21µM*	?	-9	?	-4%
O=C(c1ccc2c(c1)OCCO2)N(Cc1cccnc1)c1nc2ccc(F)cc2s1	nt	?	?	1	nt	136%
Cc1ccc(S(=O)(=O)N(C)C[C@@H]2OCc3cnnn3CCCC(=O)N([C@@H](C)CO)C[C@@H]2C)cc1	-16	-1%	-20%	-1	-18	-1%
COc1ccc(-n2nc3c(c2NC(=O)C2CC(=O)N(c4ccccc4)C2)CS(=O)(=O)C3)cc1 (centres undefined)	i	-6%	-4%	-3	-8	1%
CC(C)CN(CC(C)C)S(=O)(=O)c1ccc(C(=O)Nc2sc3c(c2C(N)=O)CCN(C(C)C)C3)cc1	nt	8.2µM*	9.2µM*	-9	nt	2%
COCCNC(=O)Cn1cnc([N+](=O)[O-])n1	11	5%	?	-5	-71*	nt
